From article PMC5836133, “The intracellular immune receptor Rx1 regulates the DNA-binding activity of a Golden2-like transcription factor” come the findings set out here.

The full ranking holds about 16,000 sequences; the median of “e-score” is about -0.044, and the highest 2% start at about 0.38. The full list was thinned out, with the highest values kept by preference.

This assay deals with T1, GST-NbGlk1(82-244) (Nicotiana benthamiana).
T1 chain: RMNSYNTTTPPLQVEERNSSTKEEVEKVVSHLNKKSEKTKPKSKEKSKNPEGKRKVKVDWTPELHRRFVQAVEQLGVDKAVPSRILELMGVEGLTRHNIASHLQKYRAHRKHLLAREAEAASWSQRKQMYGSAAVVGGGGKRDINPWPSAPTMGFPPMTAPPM
Put plainly: protein-binding microarray; NbGlk1 is a Golden2-like transcription factor of Nicotiana benthamiana; high values mean tight binding. To be noted: protein: recombinant; tags: GST (pTH6838); dsDNA, one strand shown.
As to AAATCGCT, the binding signal was determined as 0.295 ± 0.0508 E-score.

With AAATCAAG, the binding signal came out at 0.318 ± 0.0251 E-score. For AATTGCGT, the binding signal turned out to be 0.233 ± 0.0124 E-score.

Turning to CAATCATA, the binding signal was 0.255 ± 0.00353 E-score. As for AAATCTCC, the binding signal is 0.439 ± 0.00952 E-score. Consider AAATCCGT, for which the binding signal came to 0.401 ± 0.0483 E-score.

AGTGTAAT: the binding signal was 0.362 ± 0.0129 E-score. Regarding AATCTAGC, the binding signal stood at 0.404 ± 0.00637 E-score. For the sequence ATATTATA, the binding signal is 0.279 ± 0.00302 E-score. In the case of ATCTCTCA, the binding signal was 0.295 ± 0.0129 E-score. As for AATCGCGT, the binding signal came to 0.352 ± 0.0711 E-score. Turning to ATTGCGGG, the binding signal stood at 0.26 ± 0.0952 E-score.

On to AATATCCA, for which the binding signal stood at 0.396 ± 0.0292 E-score. For AACATAAT, the binding signal is 0.233 ± 0.0831 E-score. On to ATCTGGTG, for which the binding signal is 0.3327 ± 0.000333 E-score.

Consider ATTATTCC, for which the binding signal was determined as 0.252 ± 0.0429 E-score. ACGGATTC: the binding signal turned out to be 0.405 ± 0.00859 E-score. In the case of ATTTGCAC, the binding signal was 0.305 ± 0.0821 E-score.

For ATACGAGA, the binding signal stood at 0.231 ± 0.0125 E-score. For the sequence ATCTCCTG, the binding signal came to 0.3116 ± 0.00208 E-score. Consider AATTTTAG, for which the binding signal turned out to be 0.222 ± 0.0121 E-score.

For the sequence AGCAGAAT, the binding signal turned out to be 0.255 ± 0.0466 E-score. Consider AGATCTGG, for which the binding signal amounted to 0.364 ± 0.0182 E-score. AAATCGAA: the binding signal was determined as 0.329 ± 0.0505 E-score. Turning to ATCTTCCG, the binding signal came to 0.316 ± 0.0643 E-score. The same measure for AGATTCCA: 0.433 ± 0.0111 E-score.

In the case of AGAGAATA, the binding signal came to 0.243 ± 0.0561 E-score. Regarding AAATCTCA, the binding signal turned out to be 0.444 ± 0.0165 E-score. With AATATTGC, the binding signal was determined as 0.225 ± 0.0215 E-score. The same measure for ATGGAAAT: 0.335 ± 0.0407 E-score; for AATCGCAG: 0.224 ± 0.0787 E-score. AACAATCT: the binding signal was found to be 0.244 ± 0.0358 E-score. AAGATTGT: the binding signal was 0.297 ± 0.0412 E-score. The same measure for AGATACCT: 0.216 ± 0.0648 E-score. Regarding AAATCACG, the binding signal was determined as 0.381 ± 0.0177 E-score. Consider ATATTCGG, for which the binding signal is 0.228 ± 0.0147 E-score. For AAATCTCT, the binding signal is 0.392 ± 0.0226 E-score. For the sequence ATCGCGCA, the binding signal is 0.358 ± 0.0372 E-score. On to AAATCGAT, for which the binding signal was 0.336 ± 0.0651 E-score. With ATATGGAA, the binding signal was 0.219 ± 0.0165 E-score. For the sequence AAAGATTT, the binding signal was determined as 0.427 ± 0.00822 E-score. As for AAGATTGG, the binding signal worked out at 0.206 ± 0.0123 E-score. With ATATGATA, the binding signal worked out at 0.219 ± 0.000234 E-score. As for ATCGTAAA, the binding signal turned out to be 0.239 ± 0.0266 E-score. The same measure for ATATCAGG: 0.305 ± 0.00775 E-score. The same measure for ATATTTCA: 0.302 ± 0.00721 E-score; for ATCTGATG: 0.241 ± 0.0502 E-score. On to AAATTTTC, for which the binding signal was 0.273 ± 0.00676 E-score. In the case of ACAATCCA, the binding signal amounted to 0.3331 ± 0.000895 E-score. Turning to ATCTGTTA, the binding signal is 0.295 ± 0.102 E-score. AATCGGCA: the binding signal turned out to be 0.245 ± 0.0624 E-score. For AGATCCAG, the binding signal amounted to 0.261 ± 0.0749 E-score. Take AAAATCTG: the binding signal stood at 0.478 ± 0.0028 E-score.

With AGAATCAC, the binding signal was 0.373 ± 0.0542 E-score.

Turning to ATCACAGA, the binding signal is 0.217 ± 0.141 E-score. Regarding ATCGCCAC, the binding signal was determined as 0.22 ± 0.062 E-score.

Regarding ATCTTCAC, the binding signal came to 0.352 ± 0.00871 E-score.

As to ATTATATA, the binding signal was 0.215 ± 0.115 E-score. On to AGGATCCA, for which the binding signal was determined as 0.237 ± 0.027 E-score. The same measure for AATCTCCC: 0.387 ± 0.0218 E-score; for AGATTTCA: 0.467 ± 0.0101 E-score. The same measure for AGAGAGAT: 0.241 ± 0.0533 E-score; for AAATCTGG: 0.466 ± 0.00695 E-score. In the case of AGAAATCC, the binding signal is 0.464 ± 0.00886 E-score. For the sequence ATCGGAGA, the binding signal was 0.249 ± 0.0227 E-score. The same measure for AATCCCCC: 0.215 ± 0.101 E-score. Take AATATCCC: the binding signal was 0.339 ± 0.0252 E-score. For the sequence AGATCTTC, the binding signal was 0.428 ± 0.0156 E-score. Turning to AGACAATC, the binding signal is 0.3189 ± 0.000404 E-score.

On to ACAAGGAT, for which the binding signal is 0.227 ± 0.00244 E-score. Next, ATAGGATC: 0.255 ± 0.0193 E-score; AATCCACG: 0.406 ± 0.0241 E-score. In the case of ATTTCTCC, the binding signal amounted to 0.242 ± 0.0333 E-score. In the case of ATCCTTTG, the binding signal stood at 0.201 ± 0.0717 E-score. AATCCCGG: the binding signal was found to be 0.326 ± 0.0261 E-score. The same measure for AAATCACC: 0.333 ± 0.00843 E-score. For the sequence AATTTCCT, the binding signal was 0.255 ± 0.00447 E-score. Turning to ATCTCCAG, the binding signal was found to be 0.293 ± 0.0251 E-score. On to AAGGTAAT, for which the binding signal is 0.217 ± 0.0574 E-score. For AGATCGCT, the binding signal worked out at 0.346 ± 0.00634 E-score. AACGTATA: the binding signal came to 0.225 ± 0.0359 E-score. On to AAGGAAAT, for which the binding signal amounted to 0.3484 ± 0.000416 E-score. As to AATCCATG, the binding signal is 0.381 ± 0.0124 E-score. Regarding AATGATAT, the binding signal amounted to 0.224 ± 0.0384 E-score. On to AGCGATCG, for which the binding signal was found to be 0.204 ± 0.00262 E-score. Consider CACAGATA, for which the binding signal amounted to 0.28 ± 0.0657 E-score.

With CAGATTGC, the binding signal is 0.4754 ± 0.00468 E-score.
